USP17 block: blocks human USP17 ubiquitin-rhodamine cleavage; A8MUK1; purified USP17, Ub-rhodamine cleavage fluorescence, 3 h; AID 1645855; inhibition, % at 50 µM; 47,000 tested, 6.5% active
USP30 block: inhibitors of human USP30 deubiquitinase. purified USP30, Ub-rhodamine cleavage fluorescence. inhibition, % at 25 µM. 47,000 tested, 5.3% active. AID 1645860
Target sequence (Q70CQ3 whole entry, looked up): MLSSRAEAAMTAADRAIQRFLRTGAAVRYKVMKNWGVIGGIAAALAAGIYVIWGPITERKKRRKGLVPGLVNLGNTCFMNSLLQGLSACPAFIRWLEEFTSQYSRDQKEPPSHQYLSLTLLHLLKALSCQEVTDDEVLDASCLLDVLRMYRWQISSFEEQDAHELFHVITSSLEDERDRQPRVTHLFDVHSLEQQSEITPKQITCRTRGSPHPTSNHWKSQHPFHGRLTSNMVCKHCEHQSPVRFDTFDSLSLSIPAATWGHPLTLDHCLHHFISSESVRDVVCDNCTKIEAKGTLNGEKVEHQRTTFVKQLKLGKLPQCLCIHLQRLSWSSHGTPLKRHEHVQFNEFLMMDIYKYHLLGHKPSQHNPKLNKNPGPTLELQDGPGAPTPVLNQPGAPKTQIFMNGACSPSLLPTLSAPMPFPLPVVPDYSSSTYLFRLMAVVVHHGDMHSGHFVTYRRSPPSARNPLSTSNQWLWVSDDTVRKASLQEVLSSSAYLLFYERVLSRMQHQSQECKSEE
USP7 block: inhibitors of human USP7 deubiquitinase; Q93009; purified USP7, Ub-rhodamine cleavage fluorescence; inhibition, % at 20 µM; 47,000 tested, 0.3% active
USP8 block: human USP8 deubiquitinase inhibition; 47,000 tested, 4.2% active; purified USP8, Ub-rhodamine cleavage fluorescence, 30 min; inhibition, % at 20 µM
USP10 inh: human USP10 deubiquitinase inhibition; purified USP10, Ub-rhodamine fluorescence, 60 min; inhibition, % at 20 µM; 47,000 tested, 1.1% active
UCHL1 block: blocks human UCHL1 ubiquitin-rhodamine cleavage | purified UCHL1, Ub-rhodamine cleavage fluorescence | inhibition, % at 20 µM | 47,000 tested, 0.2% active
* marks the source's active call; other numbers are inactive results; · = no result shown. This is a sample that favours compounds with a hit; in the whole collection about 13% have one here. No stated cut-off is given here; in the data, active means inhibition above about 30%; inactive means the rest.

SMILES	USP17 block	USP30 block	USP7 block	USP8 block	USP10 inh	UCHL1 block
Cc1cccc(Nc2cc(C3CCCN(CC(N)=O)C3)ccn2)n1 (configuration not stated)	-9	-8	1	-4	-3	0
CC(=O)N1CCn2c(c(C(=O)NC3CCCCC3)c3cccnc32)C1	9	0	-5	-6	-4	3
O=C(CCc1nc2sc3c(c2c(=O)[nH]1)CCCCC3)NCc1ccc2c(c1)OCO2	5	-9	-8	-4	-1	-4
CCc1cc(=O)n(CC(=O)Nc2ccc(F)c(F)c2)c(N2CCOCC2)n1	5	-1	-22	7	-2	0
CCN(Cc1ccccc1)S(=O)(=O)c1ccc(C(=O)Nc2sccc2C(N)=O)cc1	43*	·	3	-17	-3	0
Cc1cc(CN2CC[C@H]3[C@H]2CCN3S(=O)(=O)C2CC2)oc1C	-23	-30	0	-83	-3	2
CCN(Cc1ccccc1)S(=O)(=O)c1ccc(C(=O)Nc2ccc(S(N)(=O)=O)cc2)cc1	33*	-3	-3	1	7	1
Clc1ccccc1-n1ncc2c(N3CCCCC3)ncnc21	4	4	5	9	1	0
O=C(Cn1cc(S(=O)(=O)Cc2ccc(Cl)cc2)c2ccccc21)N1CCCCC1	3	75*	-33	3	3	5
CCOC(=O)c1nc(Nc2ccc(OC)c(Cl)c2)c2ccccc2n1	74*	49*	5	-2	-3	1
CCOC(=O)C1=C(CN2CCC(N3CCCCC3)CC2)NC(=O)NC1c1ccccc1 (configuration not stated)	-3	-5	-6	6	0	2
COc1ccccc1-c1noc2ncnc(N(Cc3ccco3)CC3CCCO3)c12 (configuration not stated)	18	36*	8	12	3	4
CC(NC(=O)c1c(O)c2cnn(Cc3ccccc3)c2[nH]c1=O)c1ccccc1 (configuration not stated)	12	-145	4	86*	14	3
O=C(CSc1oc(-c2ccc(F)cc2)nc1S(=O)(=O)c1ccc(F)cc1)Nc1ccc(F)cc1	3	-4	10	14	17	-4
CCCCCCCCCc1cc(OC(=O)c2c(CCCCCCCCC)cc(O)cc2O[C@@H]2O[C@H](CO)[C@@H](O)[C@H](O)[C@H]2O)cc(O)c1C(=O)O	100*	104*	100*	95*	97*	84*
O=C(Nc1ccccc1C(=O)N1CCCCC1)c1cc(Br)ccc1-n1cnnn1	-1	0	-9	-3	5	-5
Cc1nc(Nc2ccc(NC(=O)c3ccco3)cc2)cc(N2CCOCC2)n1	-12	-17	0	-27	-2	2
CC(=O)Nc1ccc(C2C3=C(CC(C)(C)CC3=O)Nc3onc(C)c32)cc1 (configuration not stated)	7	19	2	16	-1	0
CCOC(=O)c1ccc2nc(NC(=O)Cc3cccc4ccccc34)sc2c1	11	36*	8	16	8	5
COc1ccccc1CNC(=O)CS(=O)(=O)Cc1nc(-c2ccccc2F)oc1C	58*	16	3	27	4	4
O=C(Cc1ccccc1F)N1CCc2c(nc(N3CCCC3)[nH]c2=O)C1	5	11	6	6	-1	2
COc1ccc(OC)c(N2CC(C(=O)Nc3ncc(C)s3)CC2=O)c1 (configuration not stated)	0	7	-6	-2	-3	-2
Cc1nc2nc(SCc3nc4ccccc4n3C)[nH]c2cc1Br	53*	-178	-13	-15	-3	-9
COc1cccc(Cn2cnc3c(NS(=O)(=O)c4ccc(Cl)cc4)c(C)c(C)cc32)c1	11	-1	16	49*	18	-4
Cc1ccc(CC(=O)Nc2nnc(C3CC(=O)N(c4ccccc4C)C3)s2)cc1 (configuration not stated)	-1	15	2	-80	-1	2
CC(C)(NC(=O)C1CCCCC1)c1nc2c(c(C(N)=O)n1)OCCO2	0	0	81*	7	0	-1
CC(=O)c1sc(NC(=O)c2cccc(S(=O)(=O)Nc3ccccc3F)c2)nc1-c1ccccc1	32*	27	14	17	27	5

Source: PubChem (Buhrlage Lab, Dana-Farber Cancer Institute and Novartis Institutes for BioMedical Research (Cambridge, Mass))
